Hit rate of the full screen: of about 5,500 compounds, about 2,000 (36%) were called active. Not shown: some 18% with an inconclusive outcome. No stated cut-off is given here; in the data, active means normalized growth mostly below about 0.91 (no sharp cut-off); inconclusive means no clear call, values can overlap the other calls; inactive means mostly above about 0.92. This is one part of the list.
Test: chemical genetic growth profiling, strain panel (AID 1159580);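 further: tested at 20 µM; growth read once vehicle control cultures reached saturation at 30 °C; 1 = growth at the plate median or of vehicle wells; lower values mean less growth of the strain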
Settings: S. cerevisiae deletion strains, growth OD

Measured: normalized growth

Cc1oc(-c2ccc(Cl)cc2)cc1C(=O)N1CCN(c2ccc(C(F)(F)F)cn2)CC1
active: locus YHR030C, strain SLT2, active compounds read low 0.682
inactive: locus YAR019C, strain CDC15, active compounds read low 0.977 | locus YBL105C, strain PKC1, active compounds read low 0.972 | locus YBR135W, strain CKS1, active compounds read low 0.97 | locus YBR136W, strain MEC1, active compounds read low 0.963 | locus YBR160W, strain CDC28, active compounds read low 0.969 | locus YDL017W, strain CDC7, active compounds read low 0.978 | locus YDL028C, strain MPS1, active compounds read low 0.974 | locus YDL101C, strain DUN1, active compounds read low 0.983 | locus YDL108W, strain KIN28, active compounds read low 0.974 | locus YDL132W, strain cdc53, active compounds read low 0.982 | locus YDL214C, strain PRR2, active compounds read low 0.908 | locus YDR052C, strain DBF4, active compounds read low 0.982 | locus YDR054C, strain cdc34, active compounds read low 0.969 | locus YDR226W, strain ADK1, active compounds read low 0.972 | locus YDR477W, strain SNF1, active compounds read low 0.925 | locus YER123W, strain YCK3, active compounds read low 0.926 | locus YER133W, strain GLC7, active compounds read low 0.938 | locus YFL009W, strain cdc4, active compounds read low 0.967 | locus YFL029C, strain CAK1, active compounds read low 0.986 | locus YFR003C, strain YPI1, active compounds read low 0.974 | locus YFR019W, strain FAB1, active compounds read low 0.992 | locus YFR028C, strain CDC14, active compounds read low 0.976 | locus YGR040W, strain KSS1, active compounds read low 0.929 | locus YGR052W, strain FMP48, active compounds read low 0.959 | locus YGR092W, strain DBF2, active compounds read low 0.874 | locus YHR079C, strain IRE1, active compounds read low 0.964 | locus YHR082C, strain KSP1, active compounds read low 0.966 | locus YHR205W, strain SCH9, active compounds read low 0.883 | locus YIL147C, strain SLN1, active compounds read low 0.979 | locus YJL095W, strain BCK1, active compounds read low 0.905 | locus YJL128C, strain PBS2, active compounds read low 0.918 | locus YJL157C, strain FAR1, active compounds read low 0.944 | locus YJR016C, strain ILV3, active compounds read low 0.979 | locus YJR066W, strain TOR1 (second series), active compounds read low 0.975 | locus YJR066W, strain TOR1, active compounds read low 0.9 | locus YKL048C, strain ELM1, active compounds read low 0.976 | locus YKL067W, strain YNK1, active compounds read low 0.907 | locus YKL101W, strain HSL1, active compounds read low 0.94 | locus YKL193C, strain SDS22, active compounds read low 0.97 | locus YKL203C, strain TOR2, active compounds read low 1 | locus YLR113W, strain HOG1, active compounds read low 0.893 | locus YLR133W, strain CKI1, active compounds read low 0.929 | locus YLR403W, strain SFP1, active compounds read low 0.94 | locus YML070W, strain DAK1, active compounds read low 0.951 | locus YMR001C, strain CDC5, active compounds read low 0.989 | locus YMR205C, strain PFK2 (second series), active compounds read low 0.937 | locus YMR277W, strain FCP1, active compounds read low 0.975 | locus YNL006W, strain LST8, active compounds read low 0.981 | locus YNL020C, strain ARK1, active compounds read low 0.933 | locus YNL161W, strain CBK1, active compounds read low 0.975 | locus YNL183C, strain NPR1, active compounds read low 0.95 | locus YNL207W, strain RIO2, active compounds read low 0.973 | locus YNL222W, strain SSU72, active compounds read low 0.981 | locus YNL307C, strain MCK1 (second series), active compounds read low 0.944 | locus YOL078W, strain AVO1, active compounds read low 0.981 | locus YOL136C, strain PFK27, active compounds read low 0.961 | locus YOR061W, strain CKA2, active compounds read low 0.873 | locus YOR119C, strain RIO1, active compounds read low 0.929 | locus YOR231W, strain MKK1, active compounds read low 0.96 | locus YOR329C, strain SCD5, active compounds read low 0.982 | locus YPL031C, strain PHO85, active compounds read low 0.936 | locus YPL153C, strain RAD53, active compounds read low 0.948 | locus YPL204W, strain HRR25, active compounds read low 0.936 | locus YPL209C, strain IPL1, active compounds read low 0.983 | locus YPL256C, strain CLN2, active compounds read low 0.909 | locus YPR025C, strain CCL1, active compounds read low 0.975 | locus YPR106W, strain ISR1, active compounds read low 0.972 | locus YPR111W, strain DBF20, active compounds read low 0.955 | strain NNK1, active compounds read low 0.97 | strain TSCII, active compounds read low 0.98

From PubChem BioAssay AID1159580 (chemical genetic matrix, 2015)
